# Source: PubChem (National Center for Advancing Translational Sciences (NCATS))
# IL1B secr inh: blocks inflammasome-driven IL-1 beta release. 4.7% of 360,000 active. THP-1 LPS/ATP IL-1B secretion, AlphaLISA, 16 h; hits give low values. AID 743279. activity change, % at 57.5 µM; in the data active means activity change below about -50%; inconclusive means mostly about -30% to -49%
#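 THP-1 cells pretreated 1 hr with compounds (up to 57.5 uM final), then stimulated with LPS (250 ng/mL final) plus ATP (1.25 mM final); secreted IL-1B measured by AlphaLISA after 16 hr, decreased signal indicating inhibition.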
# HT1080NT lethal: kills 2HG-producing HT-1080-NT fibrosarcoma cells; HT-1080-NT fibrosarcoma viability, CellTiter-Glo ATP luminescence, 48 h; Potency, µM (highest dose often 46.1 µM), inactives show at the highest dose activity, negative = less viability, hits mostly cytotoxic; 1.6% of 360,000 active;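 further: NT is the 2HG producing partner of a matched IDH1 knockdown line; potency means the concentration at half of the fitted maximal effect; 0% = DMSO-treated cells and -100% = media-only wells without cells; nearly all actives have a fitted effect of over 55% in size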
#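 A 48-hour cytotoxicity screen used HT-1080-NT cells plated 2 hours before compound delivery. ATP-based CellTiter-Glo luminescence measured viability, normalized to DMSO and no-cell controls.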
# DT40 TDP1 no CPT: qHTS for Inhibitors of human tyrosyl-DNA phosphodiesterase 1 (TDP1): qHTS in cells in absence of CPT. 15% of 420,000 active. DT40 Tdp1-/- hTDP1 cells, no CPT, ATP luminescence, 48 h. AID 686978, 2013. Potency, µM (doses to about 46.2 µM), without a hit: at the top dose activity change, negative = growth inhibition, most hits filed as inhibitors; further: potency means the concentration at half of the fitted maximal effect; nearly all actives have a fitted effect of over 55% in size
#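 Readout: luminescence from CellTiter-Glo after 30 min in the dark at RT. Cells: DT40 Tdp1-/- with stable hTDP1, 400/well. Exposure: compounds alone, ≥48 hr, 37 °C.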
# TDP1 cell CPT: growth inhibition of DT40 Tdp1-/-;hTDP1 cells with camptothecin (screen for TDP1 inhibitors) | Potency, µM (highest dose often 46.2 µM), inactives show top-dose activity change, negative = growth inhibition, actives largely listed as inhibitors | 12% of 420,000 active | AID 686979 | chicken DT40 Tdp1-/-;hTDP1 cells + 20 nM CPT, ATP luminescence, 48 h; further: potency means the concentration at half of the fitted maximal effect; nearly all actives have a fitted effect of over 55% in size
#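 Chicken DT40 Tdp1-/- cells complemented with human TDP1, 400 cells/well, exposed to compounds plus 20 nM camptothecin for at least 48 h at 37 C; viability read as ATP content by CellTiter-Glo luminescence.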
# HT1080 IDH1KD tx: HT-1080 IDH1 knockdown cell toxicity (counter line); HT-1080 IDH1 knockdown viability, ATP luminescence, 48 h; Potency, µM (series often up to 46.1 µM), for the others: top-dose activity, negative = toxicity, hits mostly cytotoxic; 2% of 360,000 active; AID 686971;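 further: potency means the concentration at half of the fitted maximal effect; 0% = DMSO wells and -100% = cell-free medium wells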
#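 CellTiter-Glo luminescence after 48 h compound exposure at 37 degrees C of IDH1-knockdown HT-1080 cells in 5% FBS RPMI. %Activity scaled between DMSO wells and cell-free media wells, with curves fitted and assigned curve classes.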
# Active calls of the source: *; i = inactive; ? = inconclusive; · = not tested or not shown; ! = a repeat was not active; [ ] = remark or other dose. Most compounds without a hit are left out; they make up all but 19% or so of the library. Unless noted, the call rests on the fitted dose curve; in most records, active means well fitted curve in the direction sought with a large enough effect; inconclusive means small, poorly fitted or top-dose-only effect, or another doubt; inactive means no such curve, though single readings can be large; an effect the other way counts as inactive or inconclusive. Unless noted, on the % scale 0 is the no-effect control and ±100 the full control effect.
SMILES,IL1B secr inh,HT1080NT lethal,DT40 TDP1 no CPT,TDP1 cell CPT,HT1080 IDH1KD tx
O=C1CS/C(=N/N=C/c2ccccc2OS(=O)(=O)c2ccccc2)N1,23,0%,1µM*,1µM*,6%
CCS(=O)(=O)N1CCc2cc(C(=O)N3CCN(c4cccc(C(F)(F)F)c4)CC3)ccc21,·,·,23µM*,?,·
CSc1ccccc1OCc1cc(C(=O)NCCC2=CCCCC2)no1,18,?,-29%,-19%,-19%
CCC1CCCCN1CCCNC(=O)CSc1nc2nc(C)c(Cc3ccc(C)cc3)c(C)n2n1 (configuration not stated),?,?,?,23µM*,?
CCN(CC)C(=O)[C@H]1C[C@H](CC(=O)NCCC2=CCCCC2)C(=O)N2CCc3c([nH]c4cc(CCC(=O)N(C)C)ccc34)[C@]12C,-9,7%,?,?,10%
COc1ccc([C@H]2CC(=O)C=C(c3ccc(Oc4ccccc4)cc3)C2)cc1OC,-3,-13%,23µM*,10µM*,-14%
CCSc1nc(-c2cccs2)nc2ccccc12,6,-14%,18µM*,15µM*,-15%
CC(C)OCCCN(C)C1CCN(S(=O)(=O)c2ccc(-c3cc(C(F)(F)F)no3)s2)CC1,?,-12%,?,?,-1%
CC1Oc2ccc(C#N)cc2N(Cc2ccc(F)cc2)C1=O (configuration not stated),3,-2%,-27%,-16%,1%
COC(=O)c1cc(Br)c(=O)n(Cc2ccc(OC)c(OC)c2)c1,-11,0%,-27%,-12%,-5%
CCCCOc1ccc(CC(N)=O)cc1,·,16%,-14%,-2%,19%
CCOC(=O)N1CCN(C(=O)CSCc2ccc(Cl)cc2)CC1,25,-8%,?,?,-15%
O=C(C[C@@H]1C/C=C\C[C@@H](Cc2ccc(F)cc2)C(=O)OC[C@H]2CCCN2C1=O)N[C@H](CO)Cc1ccccc1,-5,1%,21µM*,?,1%
CCN(CC)CC(O)CNc1ccnc2c(Cl)ccc(Cl)c12 (configuration not stated),-66*,1%,-6%,6%,-18%
O=C(/C=C\c1ccc(-c2cccc([N+](=O)[O-])c2)o1)N1CCOCC1,-24,-1%,23µM*,?,-11%
Cc1ccc(C)c(N2CCN(C(=O)C3CCN(c4nc5ccc(C)cc5[nH]4)CC3)CC2)c1,·,·,2.3µM*,4.1µM*,·
CCCCNC(=O)c1cnn2c(C)c(Cc3c(F)cccc3Cl)c(C)nc12,·,·,3.7µM*,7.3µM*,·
Cc1ccc(-n2nc3c(=O)n(CCCC(=O)NCCc4ccccc4Cl)nc(C)c3c2C)cc1,·,·,15µM*,8.2µM*,·
O=[N+]([O-])c1cccc(S(=O)(=O)c2cccc([N+](=O)[O-])c2)c1,45,9%,4%,6%,5%
CCOc1ccc(NC(=O)COC(=O)c2ccc3c(c2)OCCO3)cc1,-23,-1%[9.24 µM],3%,-30%,4%
O=C(C[C@H]1C/C=C\CC[C@H](Cc2ccc(F)cc2)C(=O)OC[C@@H]2CCCN2C1=O)N[C@H](CO)Cc1ccccc1,-13,0%,?,26µM*,-1%
O=c1c2ccccc2ncn1-c1ccc([N+](=O)[O-])cc1[N+](=O)[O-],-64*,-8%,18µM*,16µM*,5%
Cc1cc(C(=O)COC(=O)Cc2n[nH]c(=O)c3ccccc23)c(C)n1-c1ccc2c(c1)OCO2,27,-4%,21µM*,18µM*,-3%
Cc1cc(OCC(=O)Nc2nc3c(s2)CCCC3)cc(C)c1Cl,·,·,?,-29%,·
COc1ccc(CCNC(=O)C(C(=O)c2ccc(F)cc2)n2ccccc2=O)cc1OC (configuration not stated),11,4%,6.5µM*,?,3%
SMILES,IL1B secr inh,HT1080NT lethal,DT40 TDP1 no CPT,TDP1 cell CPT,HT1080 IDH1KD tx
CC(C)Oc1ccccc1-c1cc(C(=O)N/N=C/c2cccnc2)c2ccccc2n1,i,-11%,?,?,-28%
O=C(Cc1ccc(Cl)cc1)Oc1cccc2cccnc12,-100*,3%,0.82µM*,0.29µM*,-1%
CCCCCCCCN1C(=O)[C@H](CC(=O)NCC23CC4CC(CC(C4)C2)C3)C[C@@]2(C(=O)OCC)CCC=C12,-19,?,16µM*,-88%,?
Cc1ccc(/C=C/C(=O)NCCc2ccccc2)o1,-27,-3%,29µM*,5.8µM*,-2%
CC1CCC(NC(=O)c2ccc3c(c2)N(Cc2cccc(Cl)c2)C(=O)c2ccccc2S3(=O)=O)CC1 (configuration not stated),·,·,-3%,0%,·
CCOC(=O)C1=C(c2ccccc2)NC(=S)NC1c1ccc(C)c([N+](=O)[O-])c1 (configuration not stated),57,-20%,16µM*,23µM*,-16%
COc1ccccc1N1CCN(S(=O)(=O)c2ccc(-c3cnc(C4CC4)o3)cc2)CC1,28,0%,21µM*,?,-10%
COc1ccc(NC(=S)Nc2ccccc2)c(OC)c1,-18,1%,-23%,?,-1%
COC(=O)CSc1nc(N)c2c3c(sc2n1)C(c1ccccc1)SC(c1ccccc1)C3 (configuration not stated),-100*,?,2.6µM*,4.1µM*,?
Cc1ccc(/C=N/Nc2nnc(Cl)c3ccccc23)cc1,-62*,-29%,21µM*,23µM*,-28%
Cc1ccc(S(=O)Cc2ccc(C(=O)NC3CCCCCC3)o2)cc1 (configuration not stated),·,·,16µM*,?,·
CNS(=O)(=O)c1cc(-c2nnc(Nc3ccc(NC(C)=O)cc3)c3ccccc23)ccc1C,?,1%,18µM*,16µM*,-9%
CSCCC1COC(c2cccs2)=N1 (configuration not stated),-6,19%,-3%,24%,1%
CN1C(=O)CC(C(=O)O)SC1=Nc1ccc(F)cc1 (configuration not stated),20,-6%,-11%,-5%,28%
Cc1ccc(/C=N/N(Cc2ccccc2)c2ccccc2)o1,-9,6%,7%,4%,16%
CCCOC1CCCN(C(=O)c2cc(COc3ccc(-n4cncn4)cc3)on2)C1 (configuration not stated),13,2%,?,?,2%
